From the supplement of paper PMC10849652
Of roughly 7,900 targets only a part is listed; those with a hit were picked by preference. About 0.6% of all pairs of compound and target were hits.

Columns and labels:
Assay in all cases: log2 fold change, soluble protein after heating vs DMSO (PISA); higher = thermal stabilisation; K562 cells, 10 uM, 30 min; active = over 0.2 and 3.5 SD of the protein, either way, in both replicates (recomputed)
[1] = compound: CS(=O)(=O)c1ccc(-c2cnc(N)c(C(=O)Nc3ccccc3)n2)cc1
Summary of the method: (§1)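 Aliquots of K562 cells (2×10^6 cells/mL) treated with 10 μM compound for 30 min were heated for 3 min over 48°C-58°C. After pooling and extraction in PBS with 0.5% NP-40 at 4°C, soluble protein from a 21,000xg, 90 min spin was quantified by TMTpro 16plex LC-MS/MS with channel sums equalised. Thermal stability is expressed against control samples, from duplicates, as a log2 fold change.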

crizotinib = compound: C[C@@H](Oc1cc(-c2cnn(C3CCNCC3)c2)cnc1N)c1c(Cl)ccc(F)c1Cl [crizotinib]
Summary of the method: as §1

[2] = compound: C[C@@H]1COCCN1C2=NC(=NC(=C2)C3(CC3)S(=O)(=O)C)C4=C5C=CNC5=CC=C4
Summary of the method: as §1

[3] = compound: C[C@H](C1=CC=C(C=C1)C(=O)NC2=C3C=CNC3=NC=C2)N
Summary of the method: as §1

gandotinib = compound: Cc1cc(Nc2cc(CN3CCOCC3)c3nc(C)c(Cc4ccc(Cl)cc4F)n3n2)n[nH]1 [gandotinib]
Summary of the method: as §1

tozasertib = compound: Cc1cc(Nc2cc(N3CCN(C)CC3)nc(Sc3ccc(NC(=O)C4CC4)cc3)n2)n[nH]1 [tozasertib]
Summary of the method: as §1

doramapimod = compound: Cc1ccc(-n2nc(C(C)(C)C)cc2NC(=O)Nc2ccc(OCCN3CCOCC3)c3ccccc23)cc1 [doramapimod]
Summary of the method: as §1

bafetinib = compound: Cc1ccc(NC(=O)c2ccc(CN3CC[C@H](N(C)C)C3)c(C(F)(F)F)c2)cc1Nc1nccc(-c2cncnc2)n1 [bafetinib]
Summary of the method: as §1

[4] = compound: Cc1cccc(CC(=O)N2CCc3c2ccc(-c2cn(C)c4ncnc(N)c24)c3F)n1
Summary of the method: as §1

nilotinib = compound: Cc1cn(-c2cc(NC(=O)c3ccc(C)c(Nc4nccc(-c5cccnc5)n4)c3)cc(C(F)(F)F)c2)cn1 [nilotinib]
Summary of the method: as §1

[5] = compound: Cc1nc(Nc2n[nH]c3c2CN(C(=O)N[C@H](CN(C)C)c2ccccc2)C3(C)C)c2sccc2n1
Summary of the method: as §1

[6] = compound: Cc1ncc(-c2ccnc(Nc3ccc(S(C)(=O)=O)cc3)n2)n1C(C)C
Summary of the method: as §1

[7] = compound: Cn1cc(-c2ccc3c(c2)CCN3C(=O)Cc2cccc(C(F)(F)F)c2)c2c(N)ncnc21
Summary of the method: as §1

tipifarnib = compound: Cn1cncc1[C@@](N)(c1ccc(Cl)cc1)c1ccc2c(c1)c(-c1cccc(Cl)c1)cc(=O)n2C [tipifarnib]
Summary of the method: as §1

mubritinib = compound: FC(F)(F)c1ccc(/C=C/c2nc(COc3ccc(CCCCn4ccnn4)cc3)co2)cc1 [mubritinib]
Summary of the method: as §1

duvelisib = compound: C[C@H](Nc1ncnc2nc[nH]c12)c1cc2cccc(Cl)c2c(=O)n1-c1ccccc1 [duvelisib]
Summary of the method: as §1

[8] = compound: Cc1cc(SCc2sc(-c3ccc(C(F)(F)F)cc3)nc2C)ccc1OCC(=O)O
Summary of the method: as §1

ispinesib = compound: Cc1ccc(C(=O)N(CCCN)[C@@H](c2nc3cc(Cl)ccc3c(=O)n2Cc2ccccc2)C(C)C)cc1 [ispinesib]
Summary of the method: as §1

dasatinib = compound: Cc1nc(Nc2ncc(C(=O)Nc3c(C)cccc3Cl)s2)cc(N2CCN(CCO)CC2)n1 [dasatinib]
Summary of the method: as §1

[9] = compound: Cn1cc(-c2ccc3nnc(C(F)(F)c4ccc5ncccc5c4)n3n2)cn1
Summary of the method: as §1

Measured: log2 fold change

NDUFB1 (UniProt O75438)
UniProt O75438, sequence (O75438 whole entry, looked up): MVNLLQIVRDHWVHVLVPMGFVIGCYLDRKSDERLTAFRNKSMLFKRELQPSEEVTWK
inactive: [1] 0.06 | crizotinib 0.019 | [2] 0.105 | [3] 0.044 | gandotinib -0.27 | tozasertib 0.001 | doramapimod -0.044 | bafetinib -0.116 | [4] 0.028 | nilotinib 0.095 | [5] 0.009 | [6] -0.028 | [7] 0.004 | tipifarnib 0.038 | mubritinib 0.022

NUDT21 (UniProt O43809)
UniProt O43809, sequence (O43809 whole entry, looked up): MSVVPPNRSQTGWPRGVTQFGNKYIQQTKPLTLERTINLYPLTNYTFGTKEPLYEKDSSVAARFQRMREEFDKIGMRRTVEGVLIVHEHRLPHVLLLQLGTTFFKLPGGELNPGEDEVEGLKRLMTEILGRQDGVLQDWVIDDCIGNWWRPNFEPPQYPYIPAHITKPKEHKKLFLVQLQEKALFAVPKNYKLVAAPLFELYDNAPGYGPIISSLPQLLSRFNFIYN
inactive: [1] -0.054 | crizotinib 0.039 | [2] -0.031 | duvelisib -0.01 | gandotinib -0.059 | tozasertib 0.013 | [8] 0.039 | doramapimod 0.007 | ispinesib 0.116 | bafetinib 0.074 | [4] -0.071 | nilotinib 0.033 | dasatinib 0.031 | [6] 0.051 | [7] 0.029 | [9] -0.039 | tipifarnib -0.007 | mubritinib -0.008
active: [3] -0.209 | [5] -0.798

NA isoform 3 (UniProt Q4G0T1)
inactive: [1] 0.023 | crizotinib -0.004 | [3] -0.157 | duvelisib 0.042 | tozasertib 0.005 | [8] -0.001 | doramapimod 0.077 | ispinesib -0.099 | bafetinib -0.198 | nilotinib -0.021 | [5] -0.009 | dasatinib -0.093 | [6] 0.01 | [7] -0.065 | [9] 0.059 | tipifarnib -0.066 | mubritinib -0.066

NELFB isoform 2 (UniProt Q8WX92)
UniProt Q8WX92, sequence (Q8WX92 whole entry, looked up): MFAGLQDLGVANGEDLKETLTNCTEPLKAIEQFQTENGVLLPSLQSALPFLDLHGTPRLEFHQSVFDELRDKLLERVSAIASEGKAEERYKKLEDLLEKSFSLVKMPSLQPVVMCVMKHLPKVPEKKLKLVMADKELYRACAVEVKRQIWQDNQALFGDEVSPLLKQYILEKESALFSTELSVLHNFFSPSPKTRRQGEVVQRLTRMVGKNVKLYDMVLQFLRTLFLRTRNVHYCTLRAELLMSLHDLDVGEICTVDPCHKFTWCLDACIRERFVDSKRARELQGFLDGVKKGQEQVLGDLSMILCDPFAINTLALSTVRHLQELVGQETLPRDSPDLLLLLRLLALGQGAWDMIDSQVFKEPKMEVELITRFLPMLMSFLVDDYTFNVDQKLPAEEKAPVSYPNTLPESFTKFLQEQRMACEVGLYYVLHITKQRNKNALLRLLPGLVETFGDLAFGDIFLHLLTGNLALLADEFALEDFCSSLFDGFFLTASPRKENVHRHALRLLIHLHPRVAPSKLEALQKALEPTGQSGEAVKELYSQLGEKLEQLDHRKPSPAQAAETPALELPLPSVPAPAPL
inactive: [1] 0.059 | crizotinib 0.019 | [2] 0.087 | [3] -0.08 | duvelisib 0.088 | gandotinib -0.093 | tozasertib 0.033 | [8] 0.086 | doramapimod -0.087 | ispinesib 0.042 | bafetinib -0.088 | [4] 0.046 | nilotinib -0.135 | [5] -0.123 | dasatinib -0.189 | [6] 0.05 | [7] 0.032 | [9] 0.014 | tipifarnib -0.081 | mubritinib 0.03

NME2P1 (UniProt O60361)
UniProt O60361, sequence (O60361 whole entry, looked up): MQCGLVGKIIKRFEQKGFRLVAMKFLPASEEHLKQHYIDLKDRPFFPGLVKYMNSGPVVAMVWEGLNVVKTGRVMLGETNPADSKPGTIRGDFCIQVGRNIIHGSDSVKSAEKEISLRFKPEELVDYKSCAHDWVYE
inactive: [1] -0.093 | crizotinib -0.066 | [2] -0.114 | [3] 0.079 | gandotinib -0.346 | tozasertib -0.012 | doramapimod 0.27 | ispinesib -0.119 | bafetinib 0.058 | [4] 0.059 | nilotinib -0.236 | [5] -0.014 | [6] -0.107 | [7] -0.081 | [9] -0.013 | tipifarnib -0.055 | mubritinib 0.073

NIBAN1 (UniProt Q9BZQ8)
UniProt Q9BZQ8, sequence (Q9BZQ8 whole entry, looked up): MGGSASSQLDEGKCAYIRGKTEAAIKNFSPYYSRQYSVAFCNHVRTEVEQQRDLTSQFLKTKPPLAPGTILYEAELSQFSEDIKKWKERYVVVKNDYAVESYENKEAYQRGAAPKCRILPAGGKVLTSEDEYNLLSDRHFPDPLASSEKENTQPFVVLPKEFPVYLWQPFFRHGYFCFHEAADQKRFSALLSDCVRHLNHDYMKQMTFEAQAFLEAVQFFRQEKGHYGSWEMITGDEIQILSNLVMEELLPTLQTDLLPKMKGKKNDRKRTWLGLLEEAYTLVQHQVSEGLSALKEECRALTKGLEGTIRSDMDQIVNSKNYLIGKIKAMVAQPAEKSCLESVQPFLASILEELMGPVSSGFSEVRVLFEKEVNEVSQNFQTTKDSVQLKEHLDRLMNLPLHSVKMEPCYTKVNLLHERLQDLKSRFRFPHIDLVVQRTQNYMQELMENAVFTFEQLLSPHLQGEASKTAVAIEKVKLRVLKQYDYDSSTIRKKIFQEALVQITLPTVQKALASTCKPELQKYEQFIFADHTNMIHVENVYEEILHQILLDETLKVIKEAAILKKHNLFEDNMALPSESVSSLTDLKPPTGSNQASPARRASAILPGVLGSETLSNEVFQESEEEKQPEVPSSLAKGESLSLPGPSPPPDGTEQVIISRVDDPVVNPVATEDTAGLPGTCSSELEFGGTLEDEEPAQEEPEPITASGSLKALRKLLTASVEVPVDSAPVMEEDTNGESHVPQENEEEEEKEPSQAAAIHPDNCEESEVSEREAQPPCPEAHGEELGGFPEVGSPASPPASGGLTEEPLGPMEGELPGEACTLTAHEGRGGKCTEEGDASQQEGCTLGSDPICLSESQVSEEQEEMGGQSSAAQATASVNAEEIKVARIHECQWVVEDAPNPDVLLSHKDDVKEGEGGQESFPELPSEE
active: [5] -0.383
inactive: [1] 0.02 | crizotinib -0.296 | [2] 0.014 | [3] 0.097 | duvelisib 0.017 | gandotinib -0.143 | tozasertib -0.003 | [8] 0.116 | doramapimod 0.001 | ispinesib -0.148 | bafetinib -0.013 | [4] 0.121 | nilotinib -0.041 | dasatinib -0.14 | [6] -0.057 | [7] 0.001 | [9] -0.035 | tipifarnib -0.04 | mubritinib 0.013

NCL (UniProt P19338)
inactive: [1] -0.136 | crizotinib 0.12 | [2] -0.59 | [3] 0.428 | duvelisib -0.162 | gandotinib 0.315 | tozasertib 0.064 | [8] 0.075 | doramapimod 0.254 | ispinesib -0.19 | bafetinib 0.272 | [4] 0 | nilotinib -0.033 | [5] 0.026 | dasatinib 0.209 | [6] 0.051 | [7] -0.445 | [9] -0.237 | tipifarnib 0.225 | mubritinib -0.325

NCK1 (UniProt P16333)
inactive: [1] -0.077 | crizotinib -0.449 | [2] 0.171 | [3] 0.162 | duvelisib -0.135 | tozasertib 0.061 | [8] 0.076 | doramapimod -0.008 | ispinesib -0.173 | bafetinib 0.062 | nilotinib -0.069 | [5] -0.421 | dasatinib -0.138 | [6] 0.046 | [7] -0.086 | [9] -0.044 | tipifarnib 0.008 | mubritinib -0.058

NFYB (UniProt P25208)
UniProt P25208, sequence (P25208 whole entry, looked up): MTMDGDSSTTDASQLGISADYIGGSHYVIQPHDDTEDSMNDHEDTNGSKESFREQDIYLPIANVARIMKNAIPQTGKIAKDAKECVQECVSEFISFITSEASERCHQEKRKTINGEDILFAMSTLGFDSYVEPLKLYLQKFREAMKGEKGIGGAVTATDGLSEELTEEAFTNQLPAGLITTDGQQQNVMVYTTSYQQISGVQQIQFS
inactive: [1] -0.004 | crizotinib 0.069 | [3] -0.084 | duvelisib -0.123 | gandotinib 0.011 | tozasertib 0.085 | [8] -0.124 | doramapimod -0.028 | ispinesib 0.168 | bafetinib -0.086 | [4] -0.006 | nilotinib 0.074 | [5] -0.067 | dasatinib 0.124 | [6] 0.034 | [7] -0.012 | [9] -0.06 | tipifarnib -0.019 | mubritinib 0.127

PAFAH2 (UniProt Q99487)
inactive: [1] 0.005 | crizotinib 0.029 | [3] 0.08 | duvelisib 0.215 | tozasertib -0.011 | [8] -0.057 | doramapimod 0.053 | ispinesib -0.044 | bafetinib -0.083 | dasatinib -0.146 | [7] 0.079 | [9] 0.029
active: tipifarnib 0.611

NME7 (UniProt Q9Y5B8)
UniProt Q9Y5B8, sequence (Q9Y5B8 whole entry, looked up): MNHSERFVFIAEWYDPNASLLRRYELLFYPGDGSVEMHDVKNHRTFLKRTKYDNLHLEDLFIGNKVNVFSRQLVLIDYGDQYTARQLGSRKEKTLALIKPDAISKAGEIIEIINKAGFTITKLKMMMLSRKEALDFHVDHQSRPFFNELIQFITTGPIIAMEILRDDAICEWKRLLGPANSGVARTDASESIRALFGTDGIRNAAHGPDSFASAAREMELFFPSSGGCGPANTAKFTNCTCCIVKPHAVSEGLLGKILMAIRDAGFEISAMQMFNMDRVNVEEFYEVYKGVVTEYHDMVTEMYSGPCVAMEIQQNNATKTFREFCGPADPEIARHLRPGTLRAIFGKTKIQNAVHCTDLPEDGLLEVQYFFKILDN
inactive: [1] -0.187 | crizotinib -0.136 | [2] -0.027 | [3] 0.046 | duvelisib -0.031 | gandotinib -0.091 | tozasertib 0.068 | [8] 0.056 | doramapimod 0.033 | ispinesib -0.117 | bafetinib -0.14 | [4] 0.071 | dasatinib -0.245 | [7] -0.044 | [9] 0.009 | tipifarnib -0.001 | mubritinib -0.279

MRPS27 isoform 2 (UniProt Q92552)
inactive: [1] -0.017 | crizotinib -0.062 | [2] 0.005 | [3] 0.097 | duvelisib 0.029 | gandotinib 0.094 | tozasertib 0.002 | [8] 0.096 | doramapimod 0.013 | bafetinib 0.181 | [4] 0.099 | nilotinib -0.083 | [5] 0.021 | dasatinib -0.104 | [6] -0.049 | [7] 0.022 | [9] 0.033 | tipifarnib -0.112 | mubritinib 0.119
active: ispinesib -0.304

MON1A (UniProt Q86VX9)
UniProt Q86VX9, sequence (Q86VX9 whole entry, looked up): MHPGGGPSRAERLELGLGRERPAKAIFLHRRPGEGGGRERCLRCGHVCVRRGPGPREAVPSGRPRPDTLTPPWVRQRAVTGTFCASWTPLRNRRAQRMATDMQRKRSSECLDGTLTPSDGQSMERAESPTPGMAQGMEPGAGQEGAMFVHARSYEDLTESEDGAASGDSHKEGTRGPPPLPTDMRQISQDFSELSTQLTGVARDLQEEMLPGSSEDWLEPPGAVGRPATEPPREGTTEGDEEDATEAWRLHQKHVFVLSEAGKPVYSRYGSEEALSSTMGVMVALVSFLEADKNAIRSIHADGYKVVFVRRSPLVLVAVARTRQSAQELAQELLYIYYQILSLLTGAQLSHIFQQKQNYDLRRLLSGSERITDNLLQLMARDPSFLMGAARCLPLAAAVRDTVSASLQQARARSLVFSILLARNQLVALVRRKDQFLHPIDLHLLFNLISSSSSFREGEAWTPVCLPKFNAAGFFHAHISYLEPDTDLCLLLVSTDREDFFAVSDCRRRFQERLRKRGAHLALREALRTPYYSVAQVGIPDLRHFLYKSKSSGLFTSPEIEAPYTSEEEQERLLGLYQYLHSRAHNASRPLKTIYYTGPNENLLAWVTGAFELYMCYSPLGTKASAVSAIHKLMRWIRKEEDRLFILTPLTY
inactive: [1] 0.049 | [2] 0.057 | duvelisib -0.012 | gandotinib 0.116 | tozasertib -0.111 | [8] 0.011 | doramapimod 0.045 | ispinesib -0.153 | bafetinib -0.011 | [4] -0.112 | nilotinib -0.163 | [5] -0.056 | dasatinib 0.017 | [6] 0.138 | [9] -0.009 | tipifarnib 0.082 | mubritinib -0.012
active: crizotinib -0.559

NUMBL (UniProt Q9Y6R0)
UniProt Q9Y6R0, sequence (Q9Y6R0 whole entry, looked up): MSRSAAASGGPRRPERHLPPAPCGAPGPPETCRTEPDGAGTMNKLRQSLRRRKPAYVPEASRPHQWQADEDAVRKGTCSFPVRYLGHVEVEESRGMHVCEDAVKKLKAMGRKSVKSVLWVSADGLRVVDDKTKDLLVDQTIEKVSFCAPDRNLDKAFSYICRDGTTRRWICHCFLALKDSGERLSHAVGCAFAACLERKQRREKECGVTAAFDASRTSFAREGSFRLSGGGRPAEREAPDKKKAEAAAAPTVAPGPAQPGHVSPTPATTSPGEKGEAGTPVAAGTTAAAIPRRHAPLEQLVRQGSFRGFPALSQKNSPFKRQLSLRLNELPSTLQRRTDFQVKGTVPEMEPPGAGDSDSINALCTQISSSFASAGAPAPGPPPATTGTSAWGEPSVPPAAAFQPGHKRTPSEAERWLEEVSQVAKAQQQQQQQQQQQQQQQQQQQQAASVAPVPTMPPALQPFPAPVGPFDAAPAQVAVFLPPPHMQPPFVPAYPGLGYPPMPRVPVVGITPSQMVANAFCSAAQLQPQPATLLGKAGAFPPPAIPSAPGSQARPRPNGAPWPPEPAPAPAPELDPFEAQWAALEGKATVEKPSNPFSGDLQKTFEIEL
inactive: [1] 0.13 | crizotinib -0.021 | [2] 0.056 | [3] 0.044 | duvelisib 0.07 | gandotinib -0.025 | [8] 0.108 | doramapimod 0.109 | ispinesib -0.187 | bafetinib -0.002 | [4] 0.113 | nilotinib -0.001 | [5] -0.136 | dasatinib -0.029 | [6] 0.027 | [7] 0.041 | [9] 0.097 | tipifarnib 0.068 | mubritinib 0.28

MSL1 (UniProt Q68DK7)
UniProt Q68DK7, sequence (Q68DK7 whole entry, looked up): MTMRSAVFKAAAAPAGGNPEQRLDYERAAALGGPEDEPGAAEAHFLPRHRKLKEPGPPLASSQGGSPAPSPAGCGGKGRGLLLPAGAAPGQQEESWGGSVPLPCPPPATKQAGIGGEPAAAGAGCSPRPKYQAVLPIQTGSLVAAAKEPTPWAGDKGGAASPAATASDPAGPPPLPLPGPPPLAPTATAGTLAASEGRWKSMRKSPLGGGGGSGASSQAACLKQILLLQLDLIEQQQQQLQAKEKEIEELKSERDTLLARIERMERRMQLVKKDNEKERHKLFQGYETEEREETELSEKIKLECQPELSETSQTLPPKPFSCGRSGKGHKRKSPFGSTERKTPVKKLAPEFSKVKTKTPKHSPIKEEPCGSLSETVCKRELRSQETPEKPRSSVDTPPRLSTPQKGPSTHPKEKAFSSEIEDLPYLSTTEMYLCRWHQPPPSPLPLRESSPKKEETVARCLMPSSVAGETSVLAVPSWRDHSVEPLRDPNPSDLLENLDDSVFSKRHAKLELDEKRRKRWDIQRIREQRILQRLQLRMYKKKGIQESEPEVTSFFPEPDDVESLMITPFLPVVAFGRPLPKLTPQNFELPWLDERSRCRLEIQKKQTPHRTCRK
inactive: [1] 0.092 | crizotinib 0 | [2] 0.049 | duvelisib 0.195 | gandotinib 0.31 | [8] -0.162 | doramapimod -0.054 | ispinesib -0.078 | bafetinib -0.056 | [4] 0.172 | nilotinib 0.004 | [5] 0.068 | dasatinib 0.014 | [6] -0.042 | [9] -0.019 | tipifarnib -0.065 | mubritinib 0.148

MYLK (UniProt Q15746)
active: doramapimod 1.42 | bafetinib 0.827 | nilotinib 0.856 | dasatinib 0.65
inactive: [1] 0.279 | crizotinib 0.027 | [3] 0.107 | duvelisib 0.009 | gandotinib -0.018 | tozasertib 0.327 | [8] 0.04 | ispinesib -0.054 | [4] -0.063 | [5] 0.147 | [6] 0.136 | [7] -0.107 | [9] -0.128 | tipifarnib 0.047 | mubritinib 0

NEK3 (UniProt P51956)
UniProt P51956, sequence (P51956 whole entry, looked up): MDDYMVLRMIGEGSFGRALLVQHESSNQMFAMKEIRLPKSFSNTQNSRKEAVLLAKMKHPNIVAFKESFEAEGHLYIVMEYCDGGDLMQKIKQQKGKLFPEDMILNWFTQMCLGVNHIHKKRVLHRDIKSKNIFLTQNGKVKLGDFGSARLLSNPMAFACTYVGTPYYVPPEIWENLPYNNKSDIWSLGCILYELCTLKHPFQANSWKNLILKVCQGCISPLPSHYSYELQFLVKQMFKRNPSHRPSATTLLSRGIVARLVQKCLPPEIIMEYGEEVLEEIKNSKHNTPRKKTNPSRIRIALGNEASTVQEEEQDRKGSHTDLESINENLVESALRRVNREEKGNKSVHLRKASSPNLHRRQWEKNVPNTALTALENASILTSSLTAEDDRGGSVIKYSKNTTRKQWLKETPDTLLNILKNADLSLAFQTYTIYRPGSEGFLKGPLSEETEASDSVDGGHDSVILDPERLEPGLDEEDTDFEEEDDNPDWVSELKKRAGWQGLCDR
inactive: [1] -0.086 | crizotinib 0.08 | [2] 0.19 | [3] -0.19 | duvelisib -0.032 | gandotinib 0.103 | tozasertib 0.083 | [8] 0.05 | doramapimod -0.014 | ispinesib -0.006 | [4] -0.246 | nilotinib -0.026 | [5] -0.173 | dasatinib -0.055 | [6] -0.037 | [7] 0.101 | [9] -0.002 | tipifarnib -0.088 | mubritinib -0.076
